The source of these data is the antibiotic and cytotoxicity screens of Wong et al. (2023).

Each structure is given as a SMILES string. In all, about 39,000 compounds went through this assay and about 1,500 (3.8%) were called active. The sample as a whole holds a higher share of actives than the screen did.

The test concerns HSkMC (human skeletal muscle cells). Kind of test: cytotoxicity call (relative viability < 0.9). Conditions: 10 µM.
As to `COc1cccc(NC(=O)C[C@@H]2CC[C@H]3[C@H](COc4ccc(NC(=O)C5CCOCC5)cc4C(=O)N3C)O2)c1`, the cytotoxicity call is “inactive”.

Take `CN(C)Cc1cn(CC[C@H]2CC[C@H](N)[C@@H](CO)O2)nn1`: the cytotoxicity call is “inactive”.

Take `COc1ccc(NC(=O)Nc2ccc3c(c2)CC(=O)N([C@H](C)CO)C[C@H](C)[C@H](CN(C)Cc2ccc(Cl)c(Cl)c2)O3)cc1`: the cytotoxicity call is “inactive”.

Turning to `NCC1(c2cccs2)CCCC1`, the cytotoxicity call is “inactive”.

As to `C[C@@H]1CN([C@H](C)CO)C(=O)Cc2cc(NS(=O)(=O)c3ccccc3)ccc2O[C@@H]1CN(C)Cc1ccc(Oc2ccccc2)cc1`, the cytotoxicity call is “active”.

As to `C[C@@H]1CCCCO[C@H](CN(C)Cc2ccc(Cl)c(Cl)c2)[C@@H](C)CN([C@@H](C)CO)C(=O)c2cc(NC(=O)NC3CCCCC3)ccc2O1`, the cytotoxicity call is “active”.

On to `C[C@H]1CN([C@@H](C)CO)C(=O)Cc2cc(NS(=O)(=O)c3ccc(F)cc3)ccc2O[C@H]1CN(C)S(=O)(=O)c1cn(C)cn1`, for which the cytotoxicity call is “inactive”.

As to `C[C@@H]1CN([C@@H](C)CO)C(=O)Cc2cc(NC(=O)Nc3ccc4c(c3)OCO4)ccc2O[C@H]1CN(C)Cc1ccc(Cl)c(Cl)c1`, the cytotoxicity call is “inactive”.

With `C[C@H](CO)N1C[C@H](C)[C@H](CN(C)Cc2ccc(C(F)(F)F)cc2)Oc2ccc(NC(=O)Nc3ccc4c(c3)OCO4)cc2CC1=O`, the cytotoxicity call is “inactive”.

With `C[C@H](CO)N1C[C@H](C)[C@H](CN(C)S(=O)(=O)c2ccccc2)Oc2ccc(NC(=O)CCC(F)(F)F)cc2CC1=O`, the cytotoxicity call is “inactive”.

For `C[C@H](CO)N1C[C@H](C)[C@@H](CN(C)C(=O)Nc2ccccc2)OCCCC[C@H](C)Oc2ccc(NC(=O)Nc3ccc(F)cc3)cc2C1=O`, the cytotoxicity call was “inactive”.

`NC(=O)c1ccc([N+](=O)[O-])cc1Cl`: the cytotoxicity call was “inactive”.

As to `C[C@@H]1CN([C@H](C)CO)C(=O)c2cccc(NC(=O)C3CCCCC3)c2O[C@@H]1CN(C)C(=O)Nc1ccc(C(F)(F)F)cc1`, the cytotoxicity call was “inactive”.

`CNC[C@@H]1OCCCC[C@H](C)Oc2ccc(NS(=O)(=O)c3cn(C)cn3)cc2C(=O)N([C@@H](C)CO)C[C@H]1C`: the cytotoxicity call is “inactive”.

`Cc1ccc(S(=O)(=O)Nc2ccc3c(c2)C(=O)N([C@@H](C)CO)C[C@H](C)[C@@H](CN(C)C(=O)Nc2ccc(F)cc2)OCCCC[C@@H](C)O3)cc1`: the cytotoxicity call is “inactive”.

Turning to `C[C@@H]1CN([C@H](C)CO)C(=O)c2cccc(NC(=O)Nc3ccc(F)cc3)c2O[C@@H]1CN(C)Cc1ccc(-c2ccccc2)cc1`, the cytotoxicity call is “inactive”.

For `O=C(O)CCCN1C(=O)c2cccc3cccc(c23)C1=O`, the cytotoxicity call is “inactive”.

Turning to `C[C@@H]1CN([C@H](C)CO)C(=O)c2cc(NS(=O)(=O)c3ccccc3)ccc2O[C@@H](C)CCCCO[C@@H]1CN(C)Cc1ccc2c(c1)OCO2`, the cytotoxicity call is “inactive”.

With `Cc1ccc(S(=O)(=O)N(C)C[C@H]2Oc3c(NC(=O)C4CC4)cccc3C(=O)N([C@@H](C)CO)C[C@H]2C)cc1`, the cytotoxicity call is “inactive”.

With `CN(C)C(=O)c1ccc(-c2cccc(-c3nc(C(=O)NC4CCCC4)cc4c3[C@H](CCO)N([S@@](=O)C(C)(C)C)C4)c2)cc1`, the cytotoxicity call is “inactive”.

Take `C[C@@H]1CCCCO[C@@H](CN(C)Cc2ccc(C(=O)Nc3ccccc3N)cc2)[C@@H](C)CN([C@H](C)CO)C(=O)c2cc(NC(=O)Nc3ccc(C(F)(F)F)cc3)ccc2O1`: the cytotoxicity call was “active”.

With `C[C@H]1CN([C@@H](C)CO)C(=O)c2cc(NC(=O)Nc3ccc(C(F)(F)F)cc3)ccc2O[C@@H]1CN(C)Cc1ccc(Oc2ccccc2)cc1`, the cytotoxicity call was “inactive”.

On to `COc1cccc(S(=O)(=O)N(C)C[C@@H]2Oc3c(NC(=O)Nc4cccc5ccccc45)cccc3C(=O)N([C@@H](C)CO)C[C@H]2C)c1`, for which the cytotoxicity call is “inactive”.

As for `Cc1noc(C)c1S(=O)(=O)Nc1ccc2c(c1)C(=O)N([C@H](C)CO)C[C@@H](C)[C@@H](CN(C)S(C)(=O)=O)OCCCC[C@H](C)O2`, the cytotoxicity call is “inactive”.

Consider `COc1ccc(S(=O)(=O)Nc2ccc3c(c2)C(=O)N([C@@H](C)CO)C[C@H](C)[C@@H](CN(C)Cc2ccc(Cl)c(Cl)c2)OCCCC[C@@H](C)O3)cc1`, for which the cytotoxicity call is “active”.

Take `CCCN1C(C)=C(C(=O)OC)[C@@H](c2cccc([N+](=O)[O-])c2)C(C(=O)ON2CCC(c3ccccc3)(c3ccccc3)CC2)=C1C`: the cytotoxicity call is “active”.

Turning to `C[C@H](CO)N1C[C@H](C)[C@H](CN(C)Cc2ccc(Oc3ccccc3)cc2)Oc2ccc(NC(=O)Cc3cn(C)c4ccccc34)cc2CC1=O`, the cytotoxicity call is “inactive”.

Regarding `C[C@@H]1CN([C@@H](C)CO)C(=O)c2cc(NC(=O)Nc3ccc(C(F)(F)F)cc3)ccc2O[C@@H](C)CCCCO[C@H]1CN(C)C(=O)Nc1cccc2ccccc12`, the cytotoxicity call is “inactive”.

`CC(C)[C@@H](N)c1ncnn1C`: the cytotoxicity call is “inactive”.

Turning to `C[C@@H]1CCCCO[C@@H](CN(C)C(=O)Nc2ccc(C(F)(F)F)cc2)[C@H](C)CN([C@@H](C)CO)C(=O)c2cc(NS(=O)(=O)c3ccc(F)cc3)ccc2O1`, the cytotoxicity call is “inactive”.

Regarding `C[C@H](CO)N1C[C@H](C)[C@@H](CN(C)Cc2ccc(Cl)c(Cl)c2)OCCCC[C@H](C)Oc2ccc(NC(=O)Nc3ccc4c(c3)OCO4)cc2C1=O`, the cytotoxicity call is “active”.

For the molecule `C=CCOC(=O)[C@H]1[C@@H]2C(=O)O[C@@H](c3ccccc3)[C@@H](c3ccccc3)N2[C@@H](c2ccc(OCCOC(=O)[C@@H]3C[C@@H]4C(=O)N[C@@H](CCCC[N+](C)(C)C)C(=O)N4[C@@H]3c3cccc(OCCO)c3)cc2)[C@]12C(=O)Nc1ccc(I)cc12`, the cytotoxicity call is “inactive”.

`COc1ccc(S(=O)(=O)Nc2ccc3c(c2)C(=O)N([C@H](C)CO)C[C@@H](C)[C@H](CN(C)Cc2ccc(Cl)c(Cl)c2)OCCCC[C@H](C)O3)cc1`: the cytotoxicity call is “active”.

`C[C@@H]1CN([C@@H](C)CO)C(=O)c2cc(-c3cccc(C#N)c3)cnc2O[C@@H]1CN(C)C(=O)C1CCOCC1`: the cytotoxicity call was “inactive”.

Regarding `COc1ccccc1C#Cc1ccc2c(c1)O[C@@H](CN(C)Cc1cccnc1)[C@H](C)CN([C@@H](C)CO)S2(=O)=O`, the cytotoxicity call is “active”.

Take `C[C@@H]1CN([C@H](C)CO)C(=O)Cc2cc(NC(=O)Nc3ccc(C(F)(F)F)cc3)ccc2O[C@@H]1CN(C)Cc1ccc2c(c1)OCO2`: the cytotoxicity call was “active”.

`C[C@@H]1CN([C@H](C)CO)C(=O)c2cc(NC(=O)Nc3ccc(F)cc3)ccc2O[C@H]1CN(C)C(=O)Nc1cccc2ccccc12`: the cytotoxicity call is “inactive”.

Regarding `C=CC[C@@H](CC(=O)N[C@@H](CO)Cc1ccccc1)C(=O)NC[C@@H](OC(=O)[C@@H](CC=C)Cc1ccc(F)cc1)c1ccccc1`, the cytotoxicity call is “inactive”.

`C[C@H]1CN([C@@H](C)CO)C(=O)c2cccc(NC(=O)Nc3ccc(C(F)(F)F)cc3)c2O[C@H]1CN(C)Cc1ccc(-c2ccccc2)cc1`: the cytotoxicity call is “inactive”.

Regarding `COc1ccc(C#Cc2ccc3c(c2)[C@]2(C(=O)N3)[C@H](c3ccccc3OCCO)N3[C@H](c4ccccc4)[C@H](c4ccccc4)OC(=O)[C@H]3[C@@H]2C(=O)O)cc1`, the cytotoxicity call was “inactive”.

In the case of `COc1ccc([Si](C)(C)[C@@H]2[C@@H](CCn3cc(CCO)nn3)O[C@]3(C(=O)N(Cc4ccc(N5C(=O)c6cccc7cccc5c67)cc4)c4ccccc43)[C@H]2C)cc1`, the cytotoxicity call is “active”.

In the case of `Nc1cc(=O)[nH]c(=O)n1-c1ccc(Cl)cc1`, the cytotoxicity call was “inactive”.
